Reference: PubChem BioAssay (NCATS)
Unmarked numbers belong to inactive results. Calls come from the whole dose curve; as a rule, active = well fitted curve in the direction sought with a large enough effect; inconclusive = small, poorly fitted or top-dose-only effect, or another doubt; inactive = no such curve, though single readings can be large; an effect the other way counts as inactive or inconclusive.

tested on: not listed separately; test: Validation qHTS assay for inhibitors of Activation Induced Cytidine Deaminase (AID): UDG Counterscreen signal (AID 1347427); conditions: biochemical UDG counterscreen, fluorescence signal; series mostly up to 115 µM; activity, negative = inhibition: at the top concentration; note: 0% is about no effect
Procedure, shortened: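 Fluorescence at 560 nm excitation, 665 nm emission reports UDG signal after 250 mM NaOH (2x) addition and 30 min. Enzymes (AID 1 uM, UDG 2 U/mL, at 4/3x) preincubated 10 min with compound, then 4 h with 4x 250 nM DJC20/DJC23 substrate at room temperature.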

First: COC(=O)c1c(C)[nH]c(C)c1C(=O)c1ccccc1Cc1ccccc1
Second: O=C(O)c1cc([N+](=O)[O-])ccc1NCCCc1ccccc1
The “activity, negative = inhibition” value of the first is lower: -3.84% for the first, 8.4% for the second.

Compared with NCCSSCCN, NCCCS(=O)(=O)O is higher in “activity, negative = inhibition” value: -12.1% for the first, 7.94% for the second.

First: COc1cc2c(CCNC(C)=O)c[nH]c2cc1Cl
Second: O=C(O)c1cc(=O)c2c(Cl)cc(Cl)cc2[nH]1
The “activity, negative = inhibition” value of the first is lower: 7.72% for the first, 14.5% for the second.

Going from Nc1nc(Nc2ccccc2)nc2c1ncn2[C@@H]1O[C@H](CO)[C@@H](O)[C@H]1O to Nc1nc(Cl)nc2c1ncn2[C@@H]1O[C@H](CO)[C@@H](O)[C@H]1O, the “activity, negative = inhibition” value falls from 14.8% to 10.8%.

Compared with CNC(=O)[C@H]1O[C@@H](n2cnc3c(NCc4ccc(N)cc4)ncnc32)[C@H](O)[C@@H]1O, O=[N+]([O-])c1ccc(CSc2ncnc3c2ncn3[C@@H]2O[C@H](CO)[C@@H](O)[C@H]2O)cc1 is higher in “activity, negative = inhibition” value: -3.19% for the first, 10.6% for the second.

Compared with CNc1ncnc2c1ncn2[C@@H]1O[C@H](CO)[C@@H](O)[C@H]1O, OC[C@H]1O[C@@H](n2cnc3c(NC4CCCC4)ncnc32)[C@H](O)[C@@H]1O is higher in “activity, negative = inhibition” value: 3.6% for the first, 12.5% for the second.

Going from CN(C)C(N)=NCCC[C@H](N)C(=O)O to CCCCCCCCCCCCCCCC(=O)OC(CC(=O)O)C[N+](C)(C)C (centres undefined), the “activity, negative = inhibition” value falls from 8.01% to 5.07%.

First: O=C(O)CC1CCCc2ccccc2C1O (centres undefined)
Second: CN1CCc2cccc3c2C1Cc1ccc(O)c(O)c1-3 (centres undefined)
The “activity, negative = inhibition” value of the first is higher: 17.7% for the first, -2.2% for the second.

Compared with COc1ccc(NC(=O)/C=C/c2ccc(Cl)cc2)cc1, CN(C)c1ccc(/C=C2\C(=O)Nc3ccccc32)cc1 is lower in “activity, negative = inhibition” value: 9.3% for the first, 6.7% for the second.

Compared with CN=c1nc(-c2ccccc2)n(-c2ccccc2)s1, C[C@@H](CN1CCC(Cc2ccccc2)CC1)[C@@H](O)c1ccc(O)cc1 is lower in “activity, negative = inhibition” value: 8.95% for the first, 7.52% for the second.

Compared with Nc1ncnc2c1ncn2[C@@H]1O[C@H](COP(=O)(O)CP(=O)(O)OP(=O)(O)O)[C@@H](O)[C@H]1O, CSc1nc(N)c2ncn([C@@H]3O[C@H](COP(=O)(O)OP(=O)(O)OP(=O)(O)O)[C@@H](O)[C@H]3O)c2n1 is lower in “activity, negative = inhibition” value: 11.1% for the first, -3.83% for the second.

First: NC[C@H]1O[C@@H](n2cnc3c(N)ncnc32)[C@H](O)[C@@H]1O
Second: C[N+](C)(C)CCOP(=O)(O)OP(=O)([O-])OC[C@H]1O[C@@H](n2ccc(N)nc2=O)[C@H](O)[C@@H]1O
The “activity, negative = inhibition” value of the first is lower: 5.96% for the first, 11.4% for the second.

Going from Clc1ccc(N2CCN(Cc3cc4ccccn4n3)CC2)cc1 to Clc1ccc(N2CCN(Cc3c[nH]c4ncccc34)CC2)cc1, the “activity, negative = inhibition” value falls from 6.72% to 4.68%.

Compared with S=C(S)OC1CC2CC1C1CCCC21 (centres undefined), Cc1cc(NC2CCCCC2)nc(-n2nc(C)cc2C)n1 is lower in “activity, negative = inhibition” value: 5.92% for the first, 5.07% for the second.

Going from O=C1/C(=C/c2ccsc2)CC/C1=C\c1cccs1 to Oc1ccc(C2CNCc3sccc32)cc1O (centres undefined), the “activity, negative = inhibition” value falls from 10.8% to 1.42%.

First: COc1cccc(OC)c1OCCNCC1COc2ccccc2O1 (centres undefined)
Second: COc1ccccc1CNCCCCCCNCCCCCCCCNCCCCCCNCc1ccccc1OC
The “activity, negative = inhibition” value of the first is lower: 6.25% for the first, 11.8% for the second.

Compared with CCCCCCCCc1ccc(-c2ccc(C(=O)O)cc2)cc1, COc1cc(C(O)CO)ccc1OS(=O)(=O)O (centres undefined) is lower in “activity, negative = inhibition” value: 7.6% for the first, 5.02% for the second.

Going from CC[C@@H](C)[C@H]1O[C@]2(CC[C@H]1C)C[C@@H]1C[C@@H](CC=C(C)[C@@H](O[C@H]3C[C@H](OC)[C@@H](O[C@H]4C[C@H](OC)[C@@H](O)[C@H](C)O4)[C@H](C)O3)[C@@H](C)C=CC=C3CO[C@@H]4[C@H](O)C(C)=C[C@@H](C(=O)O1)[C@]34O)O2 to CC(C)(C=O)Cc1cc(C(C)(C)C)c(O)c(C(C)(C)C)c1, the “activity, negative = inhibition” value rises from -15.4% to 5.86%.

In the case of OCC1O[C@H](O)C(Cl)C(O)C1O (some centres undefined), the “activity, negative = inhibition” value is reported as 8.82%.

biological target: Single-stranded DNA cytosine deaminase (Homo sapiens) (UniProt Q9GZX7); test: Validation qHTS assay for inhibitors of Activation Induced Cytidine Deaminase (AID): AID signal (AID 1347429); conditions: Recombinant AID, FRET ssDNA deamination with UDG, fluorescence; series mostly up to 115 µM; activity change, negative = inhibition: at the top concentration; note: % is set by controls: 0 for no effect and ±100 for the full control effect
Sequence (Q9GZX7 whole entry, looked up): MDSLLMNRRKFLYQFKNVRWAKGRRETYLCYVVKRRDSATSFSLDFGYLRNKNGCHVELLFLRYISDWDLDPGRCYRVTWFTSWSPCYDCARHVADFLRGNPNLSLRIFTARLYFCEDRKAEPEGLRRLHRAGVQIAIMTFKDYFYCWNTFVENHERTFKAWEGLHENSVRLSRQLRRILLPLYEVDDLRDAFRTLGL
Procedure, shortened: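 Compounds (up to 114 uM final) are tested against AID plus UDG using DJC20/DJC23 FRET substrate. Reactions incubate 4 hr at room temperature, receive NaOH for 30 min, and are read at Ex 540/Em 590 nm.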

Going from COC(=O)c1c(C)[nH]c(C)c1C(=O)c1ccccc1Cc1ccccc1 to O=C(O)c1cc([N+](=O)[O-])ccc1NCCCc1ccccc1, the “activity change, negative = inhibition” value falls from -3.17% to -9.31%.

Compared with NCCSSCCN, NCCCS(=O)(=O)O is lower in “activity change, negative = inhibition” value: 15.3% for the first, 12.2% for the second.

Compared with COc1cc2c(CCNC(C)=O)c[nH]c2cc1Cl, O=C(O)c1cc(=O)c2c(Cl)cc(Cl)cc2[nH]1 is higher in “activity change, negative = inhibition” value: 10.8% for the first, 22.6% for the second.

First: Nc1nc(Nc2ccccc2)nc2c1ncn2[C@@H]1O[C@H](CO)[C@@H](O)[C@H]1O
Second: Nc1nc(Cl)nc2c1ncn2[C@@H]1O[C@H](CO)[C@@H](O)[C@H]1O
The “activity change, negative = inhibition” value of the first is higher: 26.8% for the first, 13.6% for the second.

First: CNC(=O)[C@H]1O[C@@H](n2cnc3c(NCc4ccc(N)cc4)ncnc32)[C@H](O)[C@@H]1O
Second: O=[N+]([O-])c1ccc(CSc2ncnc3c2ncn3[C@@H]2O[C@H](CO)[C@@H](O)[C@H]2O)cc1
The “activity change, negative = inhibition” value of the first is higher: 95.2% for the first, 17.3% for the second.

Going from CNc1ncnc2c1ncn2[C@@H]1O[C@H](CO)[C@@H](O)[C@H]1O to OC[C@H]1O[C@@H](n2cnc3c(NC4CCCC4)ncnc32)[C@H](O)[C@@H]1O, the “activity change, negative = inhibition” value rises from 15.7% to 18.7%.

Going from CN(C)C(N)=NCCC[C@H](N)C(=O)O to CCCCCCCCCCCCCCCC(=O)OC(CC(=O)O)C[N+](C)(C)C (centres undefined), the “activity change, negative = inhibition” value falls from 17.8% to 11.2%.

Going from O=C(O)CC1CCCc2ccccc2C1O (centres undefined) to CN1CCc2cccc3c2C1Cc1ccc(O)c(O)c1-3 (centres undefined), the “activity change, negative = inhibition” value rises from 25.4% to 51.4%.

Going from COc1ccc(NC(=O)/C=C/c2ccc(Cl)cc2)cc1 to CN(C)c1ccc(/C=C2\C(=O)Nc3ccccc32)cc1, the “activity change, negative = inhibition” value rises from 29.3% to 38.6%.

Going from CN=c1nc(-c2ccccc2)n(-c2ccccc2)s1 to C[C@@H](CN1CCC(Cc2ccccc2)CC1)[C@@H](O)c1ccc(O)cc1, the “activity change, negative = inhibition” value rises from 17.7% to 19.8%.

First: Nc1ncnc2c1ncn2[C@@H]1O[C@H](COP(=O)(O)CP(=O)(O)OP(=O)(O)O)[C@@H](O)[C@H]1O
Second: CSc1nc(N)c2ncn([C@@H]3O[C@H](COP(=O)(O)OP(=O)(O)OP(=O)(O)O)[C@@H](O)[C@H]3O)c2n1
The “activity change, negative = inhibition” value of the first is higher: 21.2% for the first, -9.63% for the second.

First: NC[C@H]1O[C@@H](n2cnc3c(N)ncnc32)[C@H](O)[C@@H]1O
Second: C[N+](C)(C)CCOP(=O)(O)OP(=O)([O-])OC[C@H]1O[C@@H](n2ccc(N)nc2=O)[C@H](O)[C@@H]1O
The “activity change, negative = inhibition” value of the first is lower: 15.3% for the first, 19.3% for the second.

Compared with Clc1ccc(N2CCN(Cc3cc4ccccn4n3)CC2)cc1, Clc1ccc(N2CCN(Cc3c[nH]c4ncccc34)CC2)cc1 is lower in “activity change, negative = inhibition” value: 7.63% for the first, 6.86% for the second.

First: S=C(S)OC1CC2CC1C1CCCC21 (centres undefined)
Second: Cc1cc(NC2CCCCC2)nc(-n2nc(C)cc2C)n1
The “activity change, negative = inhibition” value of the first is lower: 4.73% for the first, 6.36% for the second.

Compared with O=C1/C(=C/c2ccsc2)CC/C1=C\c1cccs1, Oc1ccc(C2CNCc3sccc32)cc1O (centres undefined) is higher in “activity change, negative = inhibition” value: 19.1% for the first, 22.6% for the second.

Going from COc1cccc(OC)c1OCCNCC1COc2ccccc2O1 (centres undefined) to COc1ccccc1CNCCCCCCNCCCCCCCCNCCCCCCNCc1ccccc1OC, the “activity change, negative = inhibition” value rises from 9.12% to 121%.

Going from CCCCCCCCc1ccc(-c2ccc(C(=O)O)cc2)cc1 to COc1cc(C(O)CO)ccc1OS(=O)(=O)O (centres undefined), the “activity change, negative = inhibition” value rises from -6.73% to 9.08%.

Compared with CC[C@@H](C)[C@H]1O[C@]2(CC[C@H]1C)C[C@@H]1C[C@@H](CC=C(C)[C@@H](O[C@H]3C[C@H](OC)[C@@H](O[C@H]4C[C@H](OC)[C@@H](O)[C@H](C)O4)[C@H](C)O3)[C@@H](C)C=CC=C3CO[C@@H]4[C@H](O)C(C)=C[C@@H](C(=O)O1)[C@]34O)O2, CC(C)(C=O)Cc1cc(C(C)(C)C)c(O)c(C(C)(C)C)c1 is higher in “activity change, negative = inhibition” value: -8.82% for the first, 5.71% for the second.

For OCC1O[C@H](O)C(Cl)C(O)C1O (some centres undefined), the “activity change, negative = inhibition” value was 12.9%.
